Experiments:
Test in all cases: PBM binding z-score (relative to random genomic background probes); higher = stronger binding; sequences stand for … in GC…GCGATTGACAGCGTAGAATGAAGG
[1] = system: PPARg:RXRa DBDmut IVT, anti-RXR (DBD mutation: RXRa K156A/R161A, NR concentration 270 nM, RXRa partner concentration 90 nM)
Summary of the method: (§1)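 Antibodies against each partner of ligand-free nuclear receptor dimers (one per run) detected binding on custom Agilent 4×180K protein-binding microarrays after 1 h incubation. The double-stranded probes had 34-nt variable regions carrying direct-repeat seeds, single-nucleotide variants, half-site ablations and random human genomic background sequences. Binding z-scores, from regression-normalized fluorescence, use the random background probes as reference.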

[2] = system: PPARg:RXRa IVT, anti-PPARg (NR concentration 270 nM, RXRa partner concentration 90 nM)
Summary of the method: as §1

[3] = system: PPARg DBDmut:RXRa IVT, anti-PPARg (DBD mutation: PPARg1 K132A/R137A, NR concentration 270 nM, RXRa partner concentration 90 nM)
Summary of the method: as §1

[4] = system: PPARg DBDmut IVT, anti-PPARg (DBD mutation: PPARg1 K132A/R137A, NR concentration 270 nM)
Summary of the method: as §1

[5] = system: PPARg homodimer (NR concentration 180 nM)
Summary of the method: as §1

[6] = system: PXR:RXRa (NR concentration 270 nM, RXRa partner concentration 90 nM)
Summary of the method: as §1

[7] = system: PXR homodimer (NR concentration 270 nM)
Summary of the method: as §1

[8] = system: RARa:RXR (NR concentration 270 nM, RXRa partner concentration 90 nM)
Summary of the method: as §1

[9] = system: RARa homodimer (NR concentration 270 nM)
Summary of the method: as §1

[10] = system: RARb:RXRa (NR concentration 270 nM, RXRa partner concentration 90 nM)
Summary of the method: as §1

| Sequence | PBM binding z-score [1] | PBM binding z-score [2] | PBM binding z-score [3] | PBM binding z-score [4] | PBM binding z-score [5] | PBM binding z-score [6] | PBM binding z-score [7] | PBM binding z-score [8] | PBM binding z-score [9] | PBM binding z-score [10] |
| --- | --- | --- | --- | --- | --- | --- | --- | --- | --- | --- |
| AGTCAAAGTTCATCTAGGTAACGTAGGATATGCT | 1.16 | 3.96 | 1.76 | 1.26 | 2.37 | 5.12 | 7.16 | 3.89 | 1.67 | 4.85 |
| ACTAGCAGGCCAAGGGTCACTCTAGATTAGTCCG | 0.951 | 3.59 | -0.404 | -0.203 | 2.32 | 2.94 | -0.367 | 4.14 | -0.113 | 3.1 |
| CCGACTGGGGCAGGGTTACCATAACGCACAGCCA | 1.51 | 2.47 | -0.73 | -1.24 | 0.145 | 0.395 | -0.445 | 0.895 | -0.407 | 0.803 |
| CCTCGGAGGACAACAGGAGATCAGAGCTGCCAGA | -0.232 | -0.63 | -1.13 | -1.73 | -0.0101 | -0.68 | -0.412 | -0.621 | -0.0651 | 0.694 |
| ATCTCTAGGTAAGACTCCGTTCAGTGAAGAACGC | 2.22 | 1.25 | 0.571 | 0.804 | 1.16 | 0.0673 | 0.0511 | 0.105 | 0.882 | 0.229 |
| CCTTACGGTTCAAGGTTATAGCACGGGTGGTACG | -0.682 | 0.211 | 0.502 | -0.14 | 1.49 | 2.28 | 1.34 | 2.24 | 1.14 | 1.73 |
| AGTACAGGGTCATCGTAGGCCAGAGTACGCACAG | 1.41 | 3.74 | 2.14 | 0.916 | 3.28 | 4.88 | 0.894 | 5.21 | 0.349 | 4.46 |
| CTCGCAAGGTCGGTTGAGGTGAGTATACGGATAA | -0.323 | 0.241 | -0.57 | -0.227 | -0.181 | 1.73 | -0.0452 | 1.19 | -0.537 | 1.77 |
| GCGACTGGAGCAAAGCAGGTTACCATAAGGTTGG | 1.03 | 0.463 | -1.39 | -1.59 | 0.00968 | -0.101 | -0.667 | 0.372 | -0.65 | -0.192 |
| AGCACGAGGGCAATGAGTTGATAGCACGGGTGGC | 1.23 | 0.791 | -0.0946 | -0.486 | -0.285 | 1.56 | 5.64 | 0.00535 | -0.029 | 2.14 |
| ATCTCTAGGTCAAGATAGTTCAGTGAATGCAAAT | 6.08 | 6.47 | 1.92 | 2.11 | 2.05 | 5.27 | 1.48 | 3.29 | 1.32 | 4.26 |
| CCTACCGGGCCATCAGGTCATTGATATCAACGTT | 0.52 | 1.97 | -0.847 | -0.348 | 1.25 | 1.64 | 0.864 | 1.95 | 0.127 | 2.21 |
| ACAAACAGGTGAGTGAAGGTAACTCAGCTGGACG | 1.21 | 1.19 | 0.208 | 0.336 | 0.244 | -0.255 | -0.143 | 0.192 | 0.0567 | 0.585 |
| AGCATGAGGTTATACGTAGATCAGGGAAGAAAGT | 0.656 | 0.149 | 0.86 | 0.438 | 0.658 | 0.995 | 0.948 | 1.38 | 0.699 | 1.46 |
| TCTTGTAGATCAACAGGTGGTTAAGAAAGATCGA | 1.73 | 0.582 | 0.605 | 0.677 | 0.713 | -0.0683 | 0.00391 | 0.0313 | 0.688 | -0.0604 |
| GCGACTGGGGCAAAGCCGGTTACCATAAGGTTGG | 3.46 | 2.75 | -0.287 | -1.49 | -0.424 | -0.547 | -0.627 | -0.45 | -0.427 | 0.632 |
| AGAATGAGGTTACCAAAGATCAGAGAAACGCTTG | 3.76 | 3.32 | 1.01 | 0.709 | 0.304 | 1.28 | 0.161 | 2.02 | 0.489 | 2.09 |
| CAAACTAGGCCACCGGAAGGTCAAAGTCCGCATG | 7.33 | 6.74 | 1.26 | 1.26 | 3.52 | 3.81 | 1.26 | 4.32 | 1.24 | 3.54 |
| CAAACTAGGTCACCGGAAGGTCAATGTCCGCATG | 8.58 | 8.99 | 1.98 | 1.35 | 6.39 | 5.65 | 1.15 | 6.94 | 1.41 | 5.25 |
| AGTCAAAGTTCATCTAGCTAACGTAAGATATGCT | 0.278 | 2.41 | 1.28 | 0.69 | 2.37 | 4.83 | 4.89 | 3.89 | 1.29 | 4.79 |
| ATGTCTAGGTAAAGTTCAGTGAAAGATCGATAGA | 1.29 | 2.46 | 1.14 | 1.13 | 1.69 | 2.12 | 1.98 | 1.13 | 1.09 | 2.84 |
| TCCAGTAGGTTAGGGGCATTCAGAATGGCGTCGA | 3.35 | 2.67 | -0.472 | 0.307 | 1.01 | 0.69 | 0.251 | 0.878 | -0.317 | 1.22 |
| CAAACTAGCTCAAAGGTCAAAGTCGAGCCAACCA | 1.24 | 4.54 | 0.599 | 0.63 | 4.6 | 5.37 | 1.71 | 6.39 | 2.49 | 4.76 |
